Rows were chosen to be rich in hits. Some 2.9% of all compounds tested hit in one or more screens of this group.
PME-1 primary: PME-1 (human) inhibition; Q9Y570; recombinant PME-1, FP-Rh probe fluorescence polarization; inhibition, % at 5.9 µM; actives 0.53% (n = 320,000);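 active = inhibition above the campaign mean of all compounds plus 3 SD, cut at about 26% in these data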;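 also: competitive labeling of PME-1 active site by serine hydrolase directed probe; 0% = PME-1 with DMSO and 100% = wells lacking PME-1 enzyme; inhibitors block probe labeling so polarization falls and inhibition rises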
PAFAH1B3 FP inh: PAFAH1B3 (human) inhibition; AID 492972; inhibition, % at 3.39 µM; Q15102; recombinant PAFAH1B3, FP-rhodamine probe, fluorescence polarization; actives 0.28% (n = 340,000);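 active = inhibition above the screen-wide average of all tested compounds plus 3 SD, cut at about 25% in these data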;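 also: 0% = enzyme with DMSO only and 100% = wells lacking PAFAH1B3 protein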
Fam108B counter: counter-screen for RBBP9 inhibitors: inhibitors of mouse Fam108B; AID 1947; actives 0.33% (n = 300,000); inhibition, % at 9.51 µM; recombinant Fam108B, FP-Rh probe fluorescence polarization;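 active = inhibition above the screen mean inhibition plus 3 SD, computed separately per campaign, cut at about 18% in these data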;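 also: inhibitors lower polarization as less probe binds the enzyme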
PAFAH2 FP inh: inhibitors of human PAFAH2; recombinant PAFAH2, FP-rhodamine activity probe, fluorescence polarization; inhibition, % at 3.39 µM; actives 0.99% (n = 340,000); AID 492956;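 active = inhibition above the mean over all tested compounds plus 3 SD, cut at about 30% in these data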;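 also: inhibitors block probe labeling of enzyme so polarization drops; 0% = enzyme with DMSO and 100% = wells lacking PAFAH2 protein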
pPAFAH inh: inhibitors of human plasma PAF acetylhydrolase (pPAFAH); Q13093; recombinant pPAFAH, FP-rhodamine probe fluorescence polarization; inhibition, % at 3.39 µM; actives 1.5% (n = 330,000); AID 463082;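 active = inhibition above the mean inhibition across the screen plus 3 SD, cut at about 25% in these data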;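 also: inhibitors block binding of the rhodamine activity-based probe so polarization drops; 0% = enzyme with DMSO and 100% = wells lacking pPAFAH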
Target sequence (Q13093 whole entry, looked up): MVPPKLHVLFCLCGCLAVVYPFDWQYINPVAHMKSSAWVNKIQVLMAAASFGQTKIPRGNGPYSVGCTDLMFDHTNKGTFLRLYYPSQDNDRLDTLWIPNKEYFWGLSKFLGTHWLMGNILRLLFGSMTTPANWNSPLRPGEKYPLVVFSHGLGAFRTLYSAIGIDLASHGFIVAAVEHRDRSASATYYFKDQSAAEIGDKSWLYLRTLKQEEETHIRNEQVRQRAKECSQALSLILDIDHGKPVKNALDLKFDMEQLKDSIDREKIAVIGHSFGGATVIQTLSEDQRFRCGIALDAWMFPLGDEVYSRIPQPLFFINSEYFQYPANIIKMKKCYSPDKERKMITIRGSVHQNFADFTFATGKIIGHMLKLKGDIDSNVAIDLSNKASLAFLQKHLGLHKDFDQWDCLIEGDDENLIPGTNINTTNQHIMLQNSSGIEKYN
PAFAH1B2 inh: blocks human PAF acetylhydrolase 1b catalytic subunit 2 | recombinant PAFAH1B2, FP-rhodamine activity probe, fluorescence polarization | inhibition, % at 3.39 µM | actives 1.2% (n = 340,000) | AID 492953;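 active = inhibition above the mean of all tested compounds plus 3 SD, cut at about 24% in these data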;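 also: 0% = enzyme with DMSO and 100% = wells lacking PAFAH1B2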
Fam108b inh conf: confirmation of mouse Fam108b serine hydrolase inhibitors; shares compounds with Fam108B counter; recombinant Fam108b, FP-Rh probe fluorescence polarization; inhibition, % at 9.51 µM; actives 44% (n = 930); AID 1978;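 active = inhibition above a limit from the primary screen, the mean over all compounds plus 3 SD, cut at about 19% in these data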;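 also: 0% = median of active Fam108b wells and 100% = catalytically dead S170A mutant; inhibitors free the probe so polarization falls as inhibition rises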
Fam108b ABPP HTS: mouse ABHD17B inhibition; shares compounds with Fam108B counter; recombinant Fam108b, gel-based ABPP, fluorophosphonate probe; inhibition, % at 20 µM; actives 44% (n = 260); AID 588649; in the data active = inhibition above about 40%
Numbers without * were called inactive; x = no result shown.

SMILES | PME-1 primary | PAFAH1B3 FP inh | Fam108B counter | PAFAH2 FP inh | pPAFAH inh | PAFAH1B2 inh | Fam108b inh conf | others
CC1CC(C)(C)NC2(CCCC2)N1 (stereo unspecified) | x | 0.0 | x | -5.9 | x | 2.9 | x
COCC(=O)N(Cc1cc2cc(OC)ccc2[nH]c1=O)c1ccc(C)cc1 | -1.1 | -0.3 | 23.5* | -3.9 | 2.4 | 5.8 | 6.0
NC(=O)c1ccc(N=C2C(=O)Nc3ccc([N+](=O)[O-])cc32)cc1 | 3.2 | 56.3* | 24.4* | 11.4 | 1.2 | 12.4 | 4.4
COc1ccc(Cn2c(O)c(C=Nc3ccc(O)cc3)c3ccccc3c2=O)cc1 | 21.2 | -2.2 | 30.7* | -6.8 | 18.3 | -1.2 | 18.1
O=C(Nc1ccc(-c2nc3ccccc3o2)cc1)c1ccc(N2CCOCC2)c([N+](=O)[O-])c1 | -2.6 | -0.8 | 19.5* | -1.7 | -6.0 | 2.3 | 1.3
Cc1ccc(NC(=O)c2ncn(CCCNCc3ccccn3)n2)cc1C | x | 5.0 | x | 1.7 | x | 0.3 | x
CCOc1ccc(OCCC(=O)N(CC)CC(=O)NCc2ccc(Cl)cc2)cc1 | 2.1 | 0.0 | 2.1 | 3.0 | 5.5 | 1.0 | x
CC1(C)C(=O)Nc2ccccc2N1C(=O)COC(=O)CNS(=O)(=O)c1ccc(F)c(F)c1F | 1.3 | 0.1 | x | -1.0 | 10.5 | -3.3 | x
O=c1c2cnn(-c3ccccc3)c2nc(-c2cccs2)n1-c1ccc(Cl)cc1 | 5.0 | 3.3 | -10.8 | 2.6 | 4.1 | 4.7 | x
CCOC(=O)c1ccc(NC2=CC(=O)C(=O)c3ccccc32)cc1 | 9.9 | 58.2* | 19.0* | 37.8* | 17.2 | 14.5 | 30.4* | Fam108b ABPP HTS=25.0
O=[N+]([O-])c1cc(N=Nc2ccc3ccccc3c2)ccc1O | 10.4 | 9.3 | 21.6* | 14.2 | 19.0 | 3.6 | 12.8
COc1ccc2ccccc2c1C(O)c1nccn1C (stereo unspecified) | 28.9* | 39.0* | 25.6* | 44.5* | 7.0 | 32.1* | 55.5* | Fam108b ABPP HTS=0.0
COc1ccc(-c2[nH]c(-c3cc(OC)c4c(c3)OCO4)nc2-c2ccccc2)cc1 | 8.9 | 2.2 | 19.5* | 5.9 | 1.9 | 1.0 | -9.0
O=C(COC(=O)c1ccccc1O)Nc1ccc2ccccc2c1 | x | 7.7 | x | 1.7 | -6.6 | 0.1 | x
CCc1ccc(C(CC(=O)c2ccc(Cl)cc2)C(=O)O)cc1 (stereo unspecified) | -5.5 | 6.0 | -8.3 | 5.9 | -2.6 | 1.8 | x
CC(=O)C1C(=O)c2c(cccc2[N+](=O)[O-])C1=Nc1ccc(S(N)(=O)=O)cc1 (stereo unspecified) | 26.2* | 34.8* | 20.2* | 39.3* | 25.0* | 23.3 | 21.7*
CCCCn1c(NC(C)=O)c(C#N)c2nc3ccccc3nc21 | -0.2 | 4.1 | 2.3 | 3.9 | 8.5 | 4.6 | x
O=[N+]([O-])c1ccc(O)c(-c2nc(-c3ccccc3)c(-c3cccs3)[nH]2)c1 | 4.6 | 17.5 | 26.2* | 11.0 | 11.4 | 10.2 | 3.9
O=c1c2c3c(sc2n(CCN2CCOCC2)c(=O)n1Cc1ccco1)CCCCC3 | -1.4 | -2.3 | 20.4* | -4.3 | 14.5 | 0.0 | 16.3
CC(C)N=c1cc2n(-c3ccc(Cl)cc3)c3ccccc3nc-2cc1Nc1ccc(Cl)cc1 | 31.9* | 9.9 | 38.8* | 2.2 | 16.9 | -2.5 | 8.1
CCn1c(SCC(=O)c2c(N)n(C3CC3)c(=O)[nH]c2=O)nnc1-c1ccccc1OC | -5.8 | 0.8 | x | 2.7 | -1.6 | 1.9 | x
O=c1c2c3c(sc2n(CCN2CCCCC2)c(=O)n1Cc1ccco1)CCCCC3 | 0.3 | -9.6 | 21.1* | 2.3 | 10.7 | 1.3 | 28.1*
CCOc1cc(-c2nc(-c3ccccc3)c(-c3cc([N+](=O)[O-])ccc3C)[nH]2)ccc1O | 10.9 | 12.3 | 21.2* | -1.2 | 11.7 | 11.9 | 7.5
CN(C)c1ccc(C(=O)N=c2sccn2C)cc1[N+](=O)[O-] | -5.3 | 8.7 | -1.5 | -3.0 | 4.2 | 2.7 | x
O=C(O)c1ccc(N2C(=O)/C(=C/C=C/c3ccccc3)SC2=S)cc1 | -7.4 | -1.3 | -6.9 | 4.0 | 7.9 | -6.0 | x
NS(=O)(=O)c1ccc(NC2=CC(=O)C(=O)c3ccccc32)cc1 | 8.6 | 18.9 | 20.0* | 12.7 | 17.5 | 1.7 | 32.2* | Fam108b ABPP HTS=0.0

Bioassay records from PubChem BioAssay.
